The full list was thinned out, with hits kept by preference.
Vaccinia pol inh – vaccinia E9 polymerase processive synthesis inhibition. AID 493162. in vitro processive DNA synthesis, absorbance read-out; hits give low values. normalized absorbance, % (no concentration beside the values). 0.94% of 46,000 active; in the data active = normalized absorbance mostly below about 85%, no sharp cut-off; inactive = mostly above about 86%
Of the large screens only hits and unclear results are named; the others gave an inactive call.

COC(Cn1c(-c2ccccc2)cc(C2=C(O)CC(C)(C)CC2=O)c1-c1ccccc1)OC	none
COc1cc2ccc3c(CCN(C)C)cc(OC)c(OC)c3c2cc1OC	Vaccinia pol inh 61
CCOc1cccc(=O)c2c(C)n(-c3ccc(OC)cc3)c(C)c12	none
CCOc1ccccc1N(C)C(=O)COc1cc(=O)n(C)c2ccccc12	none
Cc1ccc2c(c1)c1nc3ccccc3nc1n2CC(=O)O	none
Cc1ccc(N(CC(O)Cn2c3ccccc3c3ccccc32)S(=O)(=O)c2ccccc2)cc1 (centres undefined)	none
O=C(CCC(=O)c1ccccc1)Nc1ccc(-c2ccccc2)cc1	none
O=C(O)c1ccc(CSc2ccc(Cl)cc2)cc1	none
O=C(CSc1nnc2sc3ccccc3n12)c1cccs1	none
C[C@@]1(C(=O)O)CC[C@]2(C)CC[C@]3(C)C4=CC=C5C=C(O)C(=O)C=C5[C@]4(C)CC[C@@]3(C)[C@@H]2C1	Vaccinia pol inh 77.0
CCCC1CCC(c2ccc(C(=O)CCN(C)C)cc2)CC1 (centres undefined)	none
Cc1ccc(NS(=O)(=O)C(F)(F)F)cc1	none
Cc1ccccc1C(N)CC(=O)O (centres undefined)	none
CCN1CCCC1CNC(=O)c1ccc2c(c1)sc1nc(-c3cccc(OC)c3)cn12 (centres undefined)	Vaccinia pol inh 47
OC(COc1ccccc1)CN1CCN(Cc2ccc(Cl)cc2)CC1 (centres undefined)	none
CC1CC(C)CN(CC(O)Cn2c3ccccc3c3ccccc32)C1 (centres undefined)	none
O=C(NCCSc1c[nH]c2ccccc12)C1CCCC1	none
O=C(O)/C=C/c1ccc(Br)o1	Vaccinia pol inh 71.9
OC(CN1CCN(c2cccc(Cl)c2)CC1)Cn1c2ccccc2c2ccccc21 (centres undefined)	none
CCN1CCCC1CNC(=O)C1c2ccccc2C(=O)N(CC(C)C)C1c1cccs1 (centres undefined)	none
CN1CCN(CCNC(=O)c2cc3c(=O)n(C)c4ccccc4c3n2C)CC1	Vaccinia pol inh 62
O=C(Cc1cccc2ccccc12)N1CCN(Cc2ccccc2)CC1	none
Cn1nc(C(C)(C)C)cc1C(=O)NCc1ccc(-c2cccs2)cc1	none
CCOC(=O)c1cc(-c2ccccc2)n(-c2cccc(C(=O)N3CCCC3)c2)c1C	none
COc1ccc(Nc2nc(N3CCN(CCO)CC3)nc3c2cnn3C)cc1Cl	Vaccinia pol inh 38
O=C(/C=C/c1ccco1)NCCc1ccccc1	none
Cc1ccccc1NC(=O)c1cc2ccccc2cc1O	none
CC(C)NC(=O)CCc1nnc2n(Cc3ccccc3)c(=O)c3ccccc3n12	none
OC(CN1CCNCC1)Cn1c2ccccc2c2cc(Br)ccc21 (centres undefined)	Vaccinia pol inh 55.8
CC(C)C(=O)Nc1nnc(-c2ccc(Cl)cc2)s1	none
COc1cc(/C=C2\SC(=S)N(C(C(=O)O)C(C)C)C2=O)cc(OC)c1O (centres undefined)	none
CSCCC(C(=O)O)N1C(=O)CSC1=S (centres undefined)	none
CNC1CCS(=O)(=O)C1 (centres undefined)	none
CCOc1cc(/C=C2/SC(=S)NC2=O)cc(Br)c1O	Vaccinia pol inh 69
CCn1cc(C(=O)O)c(=O)c2cc(F)c(N3CCNCC3)cc21	Vaccinia pol inh 76.9
CC(=O)n1c2ccccc2c2c(-c3ccccc3)c(N3CCOCC3)sc21	none
CCCn1c(=S)[nH]c2cc(C(=O)N3CC(C)CC(C)C3)ccc2c1=O (centres undefined)	none
CN1CCN(Cc2cc(Cl)c3cccnc3c2O)CC1	none
O=C(/C=C/c1ccc(Br)o1)Nc1ccc(F)cc1F	none
CCN1/C(=C/c2scc[n+]2C)C=C(C)c2cc(OC)c3ccccc3c21	Vaccinia pol inh 27
Cc1cc(C(=O)n2ccc(-c3cccs3)n2)c(C)o1	none
N#CSCC(=O)n1c2ccccc2c2ccccc21	none
BrCc1ccc(-c2noc(-c3ccncc3)n2)cc1	Vaccinia pol inh 21
N#Cc1c(-c2ccccc2)cc(-c2ccccc2)nc1N	none
COC(=O)c1ccc2c(c1)NC(=O)C1CCCN21 (centres undefined)	none
O=C(Cc1ccccc1)Nc1ccc(Cl)c(Cl)c1	none
CC(C)Cn1c2ccccc2c2nc3ccccc3nc21	none
Cn1cnc(S(=O)(=O)Nc2cccc(Cl)c2)c1	none
O=C(NCCCN1CCCCC1)c1ccc2c(c1)sc1nc(-c3ccccc3)cn12	Vaccinia pol inh 58
O=C(O)C1(S(=O)(=O)c2ccc(Cl)cc2)CCCC1	none
O=C(Nc1ccccc1)C1CC2c3ccccc3C1c1ccccc12 (centres undefined)	none
CNC(=O)C12CCC(C)(C(=O)C1)C2(C)C (centres undefined)	none
COc1ccc(C(=O)NCCc2cc3c(C)ccc(C)c3[nH]c2=O)cc1OC	none
CCNc1cc(N(C)C)c2noc3c2c1C(=O)c1ccccc1-3	none
O=C(O)c1ccccc1C(=O)N1CCN(c2ccc(F)cc2)CC1	none
CCNc1nc(SCC(=O)NC(=O)NCc2ccccc2)nc2sc3c(c12)CCN(C)C3	none
CCOC(=O)c1cnn(C(=O)c2ccc(-n3c(C)ccc3C)cc2)c1N	Vaccinia pol inh 66
COC(=O)C1=C(N)Oc2c(oc(CO)cc2=O)C1c1ccccc1 (centres undefined)	none
O=C(NCc1ccncc1)/C(=C/c1ccc(Cl)cc1)c1ccc(F)cc1	none
O=C(NCc1ccccc1)c1cc2c(s1)-c1ccccc1SC2	none
C/C(=C\c1nsc(Nc2ccccc2)n1)NCCc1ccccc1	none
OC(COc1ccccc1Br)CN1CCNCC1 (centres undefined)	none
O=C(/C=C/c1ccc(Br)o1)Nc1nccs1	none
CCn1c2c(c3cc(Br)ccc31)CCCC2=O	none
CC[C@@]1(O)C[C@H](OC2CC(N(C)C)C(OC3CC(O)C(OC4CCC(=O)C(C)O4)C(C)O3)C(C)O2)c2c(cc3c(c2O)C(=O)c2c(O)cccc2C3=O)[C@H]1C(=O)OC (some centres undefined)	Vaccinia pol inh 38
CCOc1ccc2nc(SCC)[nH]c2c1	none
Cc1ccc(O)cc1	none
CCOC(=O)N1CCN(C(=O)c2ccc3c(c2)sc2nc(-c4ccc(OC)cc4)cn23)CC1	none
CCN(CC)S(=O)(=O)c1cccc(C(=O)Nc2cccc(F)c2)c1	none
Cc1cc(Nc2ccccc2)n2cnnc2n1	none
CC1CN(C(=O)NC23CC4CC(CC(C4)C2)C3)c2cc(Cl)ccc2O1 (centres undefined)	none
CN(C)Cc1c[nH]c2ccccc12	none
CCN(CC)C(=O)c1ccc2c(c1)OCO2	none
COc1ccc(C(=O)Nc2ccc(O)c(-c3nc4ccccc4s3)c2)c(OC)c1	none
O=C(Cn1c2c(c(-c3ccccc3Cl)cc1=O)CCC2)NCc1cccs1	none
CSc1sc2ccccc2[n+]1C	none
CCOC(=O)Nc1ccc(Br)cc1C(NCC(=O)OC)c1ccccc1 (centres undefined)	none
Cc1cc(C)cc(NS(=O)(=O)c2ccc3[nH]cc(C(=O)NCCC4=CCCCC4)c(=O)c3c2)c1	none
O=S(=O)(Nc1ccc(O)c(-c2c(O)ccc3ccccc23)c1)c1cccs1	none
O=C(CSc1ccccc1)NCc1nc(-c2ccccc2)no1	none
Cc1nc(NCc2ccccn2)c2ccccc2n1	Vaccinia pol inh 51
Cc1nn(-c2ccccc2)c2sc(C(=O)O)cc12	none
CCCC1CCC(c2ccc(C(N)=O)cc2)CC1 (centres undefined)	none
Cc1cc(-c2ccc(F)cc2)nc2cc(C(=O)Nc3ccccc3C(F)(F)F)nn12	none
O=C1C=CC(=O)c2c(O)cccc21	Vaccinia pol inh 74.4
O=C1c2ccccc2C(=O)N1CNCC(O)c1ccccc1 (centres undefined)	none
Cc1ccsc1/C=C/C(=O)NCC(=O)O	none
Cc1ccc(C)n1-c1sccc1C(=O)O	Vaccinia pol inh 22
NC(=O)C[n+]1ccn2c(NC3CCCCC3)c(-c3ccc(N4CCOCC4)cc3)nc2c1	none
Cc1nn(-c2ccccc2)c2sc(C#N)c(N)c12	Vaccinia pol inh 80
COc1ccc(C(=O)CSc2ncccn2)cc1	none
Cc1ccc(/C(O)=C/c2nc3ccccc3[nH]c2=O)cc1C	none
c1ccc(C2=Nc3ccccc3N=C(c3ccccc3)C2)cc1	none

Screening results from PubChem.
